Data on eleven compounds can be found in PubChem BioAssay (NCATS).

Experiment [1] is described as follows: qHTS of pediatric cancer cell lines to identify multiple opportunities for drug repurposing: Primary screen for Saos-2 cells (AID 1347097). Also: nearly all actives have a fitted effect of over 40% in size. The procedure, abridged: (§1)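 Readout: CellTiter-Glo luminescence, 48 h treatment. Controls DMSO (neutral) and bortezomib 2.3 µM final (positive). Potency and efficacy taken from primary-screen concentration-response curves.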
On the technique in general: Quantitative high-throughput screening tests each substance at several concentrations.

The nature of experiment [2]: qHTS of pediatric cancer cell lines to identify multiple opportunities for drug repurposing: Primary screen for SK-N-SH cells (AID 1347098). Also: nearly all actives have a fitted effect of over 65% in size. The procedure, abridged: (§2)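 Cells (500-1,000/well) rested 5 h, then received compounds for 48 h; metabolically active cells were measured by CellTiter-Glo luminescence. Final concentrations spanned up to 46 µM (MIPE, 11-point) or 0.59 nM-46 µM (NPC, 8-point) in primary screens, 11-point in follow-ups.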

Experiment [3] is described as follows: qHTS of pediatric cancer cell lines to identify multiple opportunities for drug repurposing: Primary screen for NB1643 cells (AID 1347099). Also: nearly all actives have a fitted effect of over 50% in size. The procedure, abridged:
as §1

The nature of experiment [4]: qHTS of pediatric cancer cell lines to identify multiple opportunities for drug repurposing: Primary screen for LAN-5 cells (AID 1347100). The procedure, abridged:
(§3)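 Cells (500-1,000/well) in growth media were settled 5 h at 37 degrees C, then given compounds for 48 h. Viability was read as CellTiter-Glo luminescence. Primary runs used MIPE at 11 points (0.78 nM-46 µM) and NPC at 8 points (0.59 nM-46 µM); follow-ups used 11 points.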

Experiment [5] is described as follows: qHTS of pediatric cancer cell lines to identify multiple opportunities for drug repurposing: Primary screen for BT-12 cells (AID 1347101). Also: nearly all actives have a fitted effect of over 25% in size. The procedure, abridged: as §2
Experiment [6] is described as follows: qHTS of pediatric cancer cell lines to identify multiple opportunities for drug repurposing: Primary screen for Rh18 cells (AID 1347102). Also: nearly all actives have a fitted effect of over 65% in size. The procedure, abridged:
as §3

The nature of experiment [7]: qHTS of pediatric cancer cell lines to identify multiple opportunities for drug repurposing: Primary screen for OHS-50 cells (AID 1347103). Also: nearly all actives have a fitted effect of over 40% in size. Also: potency is read from the fitted curve at half-maximal effect. The procedure, abridged: as §2
The nature of experiment [8]: qHTS of pediatric cancer cell lines to identify multiple opportunities for drug repurposing: Primary screen for RD cells (AID 1347104). Also: nearly all actives have a fitted effect of over 55% in size. The procedure, abridged:
as §1

A short description of experiment [9]: qHTS of pediatric cancer cell lines to identify multiple opportunities for drug repurposing: Primary screen for MG 63 (6-TG R) cells (AID 1347105). Also: nearly all actives have a fitted effect of over 50% in size. Also: potency is read from the fitted curve at half-maximal effect. The procedure, abridged: as §1
Experiment [10] can be described thus: qHTS of pediatric cancer cell lines to identify multiple opportunities for drug repurposing: Primary screen for control Hh wild type fibroblast cells (AID 1347106).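 Also: series mostly up to about 46 µM; a drop in luminescence marks cytotoxicity and a rise apparent proliferation; nearly all actives have a fitted effect of over 55% in size.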 The procedure, abridged: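 Viability after 48 h compound treatment at 37C, 500-1,000 cells/well, read as ATP luminescence with CellTiter-Glo. Primary screens used 11-point (MIPE, 0.78 nM-46 µM) or 8-point (NPC, 0.59 nM-46 µM) final concentrations; follow-up screens used 11-point dilutions.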

The nature of experiment [11]: qHTS of pediatric cancer cell lines to identify multiple opportunities for drug repurposing: Primary screen for Rh41 cells (AID 1347108).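 Also: series mostly up to about 46 µM; luminescence drop marks cytotoxic hits; nearly all actives have a fitted effect of over 70% in size.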 The procedure, abridged:
as §1

Experiment [12] is described as follows: qHTS of pediatric cancer cell lines to identify multiple opportunities for drug repurposing: Primary screen for Rh30 cells (AID 1347107). Also: series mostly up to about 46 µM; nearly all actives have a fitted effect of over 75% in size. The procedure, abridged:
as §3

Experiment [13] is described as follows: qHTS of pediatric cancer cell lines to identify multiple opportunities for drug repurposing: Confirmatory screen for A673 cells (AID 1347110).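 Also: cells exposed to compound for 48 h before the viability read; nearly all actives have a fitted effect of over 65% in size.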 The procedure, abridged:
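A673 cells seeded at 500-1,000 cells/well, rested 5 h, then dosed; primary MIPE 11-point (0.78 nM to 46 µM), NPC (0.59 nM to 46 µM); confirmatory 11-point. CellTiter-Glo luminescence after 48 h.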

Experiment [14] in a line: qHTS of pediatric cancer cell lines to identify multiple opportunities for drug repurposing: Confirmatory screen for SK-N-MC cells (AID 1347111).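 Also: potency is read from the fitted curve at half-maximal effect; cells exposed to compound for 48 h before the readout; nearly all actives have a fitted effect of over 70% in size.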 The procedure, abridged: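 Metabolically active cells were quantified by ATP-dependent luminescence (CellTiter-Glo, 15 min at room temperature) following 48 h treatment. Cells had been plated at 500-1,000 per well and settled for 5 h beforehand.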

Experiment [15] can be described thus: qHTS of pediatric cancer cell lines to identify multiple opportunities for drug repurposing: Confirmatory screen for DAOY cells (AID 1347114). Also: nearly all actives have a fitted effect of over 65% in size. The procedure, abridged:
(§4)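 Viability measured as metabolically active cells via CellTiter-Glo luminescence following 48 hours of compound exposure, 11-point dilutions in confirmatory testing. 500-1,000 cells/well plated 5 hours before dosing; controls were DMSO and 2.3 µM bortezomib.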

Experiment [16] in a line: qHTS of pediatric cancer cell lines to identify multiple opportunities for drug repurposing: Confirmatory screen for NB-EBc1 cells (AID 1347115).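 Also: cells exposed to compound for 48 h before the viability read; nearly all actives have a fitted effect of over 45% in size.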 The procedure, abridged: as §3
Experiment [17] in a line: qHTS of pediatric cancer cell lines to identify multiple opportunities for drug repurposing: Confirmatory screen for SJ-GBM2 cells (AID 1347116). Also: nearly all actives have a fitted effect of over 60% in size. The procedure, abridged: as §4
Experiment [18] in a line: qHTS of pediatric cancer cell lines to identify multiple opportunities for drug repurposing: Confirmatory screen for BT-37 cells (AID 1347117). Also: nearly all actives have a fitted effect of over 55% in size. The procedure, abridged:
as §3

Experiment [19] can be described thus: qHTS of pediatric cancer cell lines to identify multiple opportunities for drug repurposing: Confirmatory screen for MG 63 (6-TG R) cells (AID 1347119). Also: nearly all actives have a fitted effect of over 55% in size. Also: potency is read from the fitted curve at half-maximal effect. The procedure, abridged: as §3
Experiment [20] is described as follows: qHTS of pediatric cancer cell lines to identify multiple opportunities for drug repurposing: Confirmatory screen for LAN-5 cells (AID 1347113). Also: nearly all actives have a fitted effect of over 65% in size. The procedure, abridged:
as §3

Records with an inconclusive call do not appear. Activity calls are given as the source filed them. Calls follow the shape of the dose curve; as a rule, active = well fitted curve in the direction sought with a large enough effect; inconclusive = small, poorly fitted or top-dose-only effect, or another doubt; inactive = no such curve, though single readings can be large; an effect the other way counts as inactive or inconclusive.

For `N[C@@H](CCC(=O)N[C@@H](CS)C(=O)NCC(=O)O)C(=O)O`, the Potency entry in [1], in [2], in experiment [3], in experiment [4], in experiment [5] and in [6] was “inactive” throughout. In addition, the Potency entry in experiment [7], in experiment [8], in [9], in experiment [10] and in [11] was “inactive” in each case.

As for `CCOC(=O)n1ccn(C)c1=S`, the Potency entry in experiment [1], in experiment [2], in experiment [3], in experiment [4], in experiment [5] and in [6] was “inactive” throughout. Also, the Potency result in [7], in [8], in experiment [10], in experiment [12] and in experiment [11] was “inactive” in each case.

As for `CCN1CCC[C@H]1CNC(=O)c1c(OC)ccc(Br)c1OC`, the Potency entry in experiment [1], in experiment [2], in experiment [3], in experiment [4], in experiment [5] and in [6] was “inactive” in each case. The Potency result in [8], in experiment [9], in experiment [10], in experiment [12] and in experiment [11] was “inactive” throughout.

As to `CC1=C(C(=O)O)N2C(=O)[C@@H](NC(=O)[C@H](N)c3ccc(O)cc3)[C@H]2SC1`, the Potency result in experiment [1], in [2], in [3], in [4], in experiment [5] and in [6] was “inactive” throughout. Further, the Potency result in [7], in experiment [8], in experiment [10], in experiment [12] and in [11] was “inactive” each time.

Take `NC(CS)C(=O)O` (stereo not given): the Potency entry in [1], in [2], in [3], in [4], in experiment [5] and in experiment [6] was “inactive” throughout. The Potency entry in experiment [8], in experiment [10], in [12] and in experiment [11] was “inactive” in each case.

On to `Cc1cccn2c(=O)c(-c3nnn[nH]3)cnc12`, for which the Potency result in [1], in experiment [2], in experiment [3], in experiment [4], in experiment [5] and in experiment [6] was “inactive” each time. Also, the Potency entry in [8], in experiment [9], in experiment [10], in experiment [12] and in experiment [11] was “inactive” each time.

In the case of `C[C@]12CCC(=O)C=C1[C@@H]1C[C@@H]1[C@H]1[C@@H]3[C@@H]4C[C@@H]4[C@@]4(CCC(=O)O4)[C@@]3(C)CC[C@@H]12`, the Potency entry in experiment [1], in experiment [2], in [3], in [4], in [6] and in experiment [8] was “inactive” each time. For the same compound, the Potency result in experiment [9], in experiment [10], in experiment [12] and in [11] was “inactive” throughout. In experiment [7], the Potency is 24.6 µM (active).

As for `C=CCc1ccc(O)c(OC)c1`, the Potency result in [1], in experiment [2], in experiment [3], in experiment [4], in [5] and in [6] was “inactive” in each case. Besides, the Potency result in experiment [8], in experiment [9], in experiment [10] and in [11] was “inactive” in each case.

Turning to `NC(CO)(CO)CO`, the Potency result in [1], in [2], in experiment [3], in experiment [4], in [5] and in [6] was “inactive” in each case. Moreover, the Potency result in experiment [8], in experiment [9], in [10], in [11], in experiment [13] and in experiment [15] was “inactive” in each case. Moreover, the Potency result in experiment [16], in [17], in experiment [18] and in experiment [19] was “inactive” in each case. For the same compound, the Potency in experiment [14] is 8.27 µM (active).

Turning to `CC(=O)Oc1ccc(C(c2ccc(OC(C)=O)cc2)c2ccccn2)cc1`, the Potency result in [1], in experiment [2], in experiment [3], in [4], in experiment [5] and in experiment [6] was “inactive” in each case. In addition, the Potency result in experiment [8], in experiment [10], in [11], in experiment [20], in experiment [15] and in experiment [16] was “inactive” in each case. The Potency entry in experiment [17] is “inactive”. Also, the Potency in experiment [9] is 0.211 µM (active); in experiment [19] it was 1.17 µM (active).

With `C[C@@H]1C[C@H]2[C@@H]3CCC4=CC(=O)C=C[C@]4(C)[C@@]3(F)[C@@H](O)C[C@]2(C)[C@H]1C(=O)CO`, the Potency result in [1], in experiment [2], in [3], in experiment [4], in experiment [5] and in experiment [6] was “inactive” each time. Besides, the Potency entry in experiment [8], in experiment [9], in [10], in experiment [12], in experiment [11] and in experiment [13] was “inactive” each time. In addition, the Potency result in [20], in experiment [15], in [16], in experiment [17] and in [18] was “inactive” throughout.
